Records with an inconclusive call do not appear. Calls of active or inactive are those of the source. Rule for the calls, unless noted: active = hit-call score of the fitted dose curve at least 0.9, where 1 is the maximum; inactive = score below 0.9.
Key:
[1] = CCTE_Harrill_HTTr_Viability_MCF7: CCTE's 6-hour Cell Viability Assessment for the High-Throughput Transcriptomics (HTTr) Platform, in MCF-7 cells cultured in DMEM + 10% fetal bovine serum, Harrill Lab (AID 2284010)
Procedure, shortened: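 Viability measured through PI dye exclusion by high-content imaging at 6 h post-dosing.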

[2] = CCTE_Harrill_HTTr_Apoptosis_MCF7: CCTE's 6-hour Apoptosis Assessment for the High-Throughput Transcriptomics (HTTr) Platform, in MCF-7 cells cultured in DMEM + 10% fetal bovine serum, Harrill Lab (AID 2284011)
Procedure, shortened: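 MCF-7 cells in DMEM + 10% fetal bovine serum were exposed to chemicals for 6 hours over an eight-point dilution series. Caspase-3/7 activation was imaged by high content imaging with CellEvent Caspase 3/7 Green; bidirectional fitting used DMSO as baseline.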

[3] = CCTE_Harrill_HTTr_CellCount_MCF7: CCTE's Cell Proliferation Assessment for the High-Throughput Transcriptomics (HTTr) Platform, Harrill Lab (AID 2284012; active = hit-call score of the fitted dose curve at least 0.9, where 1 is the maximum;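 note: count of Hoechst-stained nuclei per well by high-content imaging in MCF-7 cells; cells exposed to compound for six hours; intended direction is loss of nuclei count meaning fewer cells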)
Procedure, shortened: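 Nuclei counting (Hoechst, high content imaging) in MCF-7 after a 6 h treatment at eight concentrations. Activity fitted bidirectionally, DMSO as negative control.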

| Compound | outcome [1] | outcome [2] | outcome [3] |
| --- | --- | --- | --- |
| Clc1cccc(C(Cl)(Cl)Cl)n1 | inactive | inactive | inactive |
| CN=C=S | inactive | inactive |  |
| CCOP(=S)(OCC)Oc1nc(Cl)n(C(C)C)n1 | inactive | inactive | inactive |
| Cc1cc(C)nc(Nc2ccccc2)n1 | inactive | inactive |  |
| COc1ccc(-c2ccccc2)cc1NNC(=O)OC(C)C | inactive | inactive |  |
| CS(=O)(=O)c1ccc(C(=O)C2C(=O)CCCC2=O)c([N+](=O)[O-])c1 | inactive | inactive | inactive |
| CCOc1nc(C(Cl)(Cl)Cl)ns1 | inactive | inactive | inactive |
| CCSC(=O)N1CCCCCC1 | inactive | inactive |  |
| COC(=O)c1c(C(F)F)nc(C(F)(F)F)c(C2=NCCS2)c1CC(C)C | inactive | inactive | inactive |
| CC(C)(C)C(=O)C(Oc1ccc(Cl)cc1)n1cncn1 (stereo not given) | inactive | inactive | inactive |
| CSC(=O)c1c(C(F)F)nc(C(F)(F)F)c(C(=O)SC)c1CC(C)C | inactive | inactive |  |
| O=P(O)(O)CCCl | inactive | inactive |  |
| COC(=O)NC(=S)Nc1ccccc1NC(=S)NC(=O)OC | inactive | inactive | inactive |
| CCN(CC)C(=O)C(C)Oc1cccc2ccccc12 (stereo not given) | inactive | inactive |  |
| CCN(CC)c1nc(C)cc(OP(=S)(OC)OC)n1 | inactive | inactive | inactive |
| COP(=O)(OC)O/C(C)=C/C(=O)N(C)C | inactive | inactive |  |

| Compound | outcome [1] | outcome [2] | outcome [3] |
| --- | --- | --- | --- |
| Nc1cnn(-c2ccccc2)c(=O)c1Cl | inactive | inactive |  |
| CC(C)Oc1cccc(NC(=O)c2ccccc2C(F)(F)F)c1 | inactive | inactive | inactive |
| CCC(C)n1c(=O)[nH]c(C)c(Br)c1=O (stereo not given) | inactive | inactive | inactive |
| CS(=O)(=O)c1cc(C(F)(F)F)ccc1C(=O)c1cnoc1C1CC1 | inactive | inactive | inactive |
| Cc1cnc(C2=NC(C)(C(C)C)C(=O)N2)c(C(=O)O)c1 (stereo not given) | inactive | inactive | inactive |
| CNC(=O)N(C)c1nnc(C(C)(C)C)s1 | inactive | inactive |  |
| CC1(C)CON(Cc2ccccc2Cl)C1=O | inactive | inactive |  |
| O=C1C2CC=CCC2C(=O)N1SC(Cl)(Cl)Cl (stereo not given) | inactive | inactive | inactive |
| COc1cc(Cl)c(OC)cc1Cl | inactive | inactive |  |
| CCCCOCN(C(=O)CCl)c1c(CC)cccc1CC | inactive | inactive | inactive |
| COCC(C)N(C(=O)CCl)c1c(C)csc1C (stereo not given) | inactive | inactive |  |
| COP(=S)(OC)Oc1ccc([N+](=O)[O-])c(C)c1 | inactive | inactive | inactive |
| COC(=O)NS(=O)(=O)c1ccc(N)cc1 | inactive | inactive | inactive |
| CCNP(=S)(OC)O/C(C)=C/C(=O)OC(C)C (stereo not given) | inactive | inactive | inactive |
| CCCCC(C#N)(Cn1cncn1)c1ccc(Cl)cc1 (stereo not given) | inactive | inactive | inactive |

Reference: PubChem BioAssay (EPA / NIEHS)
